Measurements: the supplement of paper PMC6555819

Key:
Assay in all cases: PBM binding z-score (relative to random genomic background probes); higher = stronger binding; sequences stand for … in GC…GCGATTGACAGCGTAGAATGAAGG
[1] = test system: FXR:RXRa (NR concentration 270 nM, RXRa partner concentration 90 nM)
Summary of the method: (§1)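 Each nuclear receptor dimer, without ligand, was incubated for 1 h on custom Agilent 4×180K protein-binding microarrays. Binding was detected with antibodies against each partner (one per run), and scanned fluorescence was regression-normalized. The binding z-scores are referenced to random human genomic background probes.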

[2] = test system: LXRa:RXRa (NR concentration 270 nM, RXRa partner concentration 90 nM)
Summary of the method: as §1

[3] = test system: LXRa homodimer (NR concentration 270 nM)
Summary of the method: as §1

[4] = test system: LXRb:RXRa (NR concentration 270 nM, RXRa partner concentration 90 nM)
Summary of the method: as §1

[5] = test system: LXRb homodimer (NR concentration 270 nM)
Summary of the method: as §1

[6] = test system: PPARa:RXRa (NR concentration 270 nM, RXRa partner concentration 90 nM)
Summary of the method: as §1

[7] = test system: PPARg:RXRa (NR concentration 180 nM, RXRa partner concentration 90 nM)
Summary of the method: as §1

[8] = test system: PPARg:RXRa 270nM:90nM, anti-RXR (NR concentration 270 nM, RXRa partner concentration 90 nM)
Summary of the method: as §1

[9] = test system: PPARg:RXRa 30nM:10nM, anti-RXR (NR concentration 30 nM, RXRa partner concentration 10 nM)
Summary of the method: as §1

[10] = test system: PPARg:RXRa 90nM:30nM, anti-RXR (NR concentration 90 nM, RXRa partner concentration 30 nM)
Summary of the method: as §1

| Sequence | PBM binding z-score [1] | PBM binding z-score [2] | PBM binding z-score [3] | PBM binding z-score [4] | PBM binding z-score [5] | PBM binding z-score [6] | PBM binding z-score [7] | PBM binding z-score [8] | PBM binding z-score [9] | PBM binding z-score [10] |
| --- | --- | --- | --- | --- | --- | --- | --- | --- | --- | --- |
| CCGATTAGTTGACCATAAGGGCAACCGAAGCTCG | 0.669 | 0.102 | -0.113 | 0.217 | -0.191 | 0.52 | 0.357 | 0.312 | -0.22 | 0.0545 |
| AGAATGAGGGTATTAAGATCAGGGAATTGCGGTC | 0.048 | 0.136 | -0.107 | -0.105 | 0.211 | 0.659 | 0.403 | 0.28 | 0.322 | 0.102 |
| ATCGCAAGGTCGAGGTGAGTATAGAGAAAGGGAA | 1.56 | 0.947 | -0.582 | 0.995 | -0.275 | 2.5 | 1.05 | 0.957 | 0.1 | 0.379 |
| TCTAGTAGGCCAGAGGGTCACTCAAGAGGTACGG | 0.984 | 1.06 | -0.235 | 1.23 | -0.774 | 3.17 | 4.36 | 5.3 | 4.21 | 5.28 |
| TCTTGTAGTTCAATAGAGGTTAAGAAAGTGCGCT | 2.33 | 5.37 | 2.45 | 3.06 | 0.28 | 2.28 | -0.0212 | 1.83 | 2.94 | 2.06 |
| GCTGCTAGGTCAGGTTGGGCAGCTAACGGGTACG | 1.01 | 0.624 | -0.384 | 0.136 | -0.285 | 0.991 | 0.332 | 0.824 | -0.181 | 0.136 |
| CAAACTAGGTCAAAGGGCAAAGTCGAGCCAACCA | 6.12 | 5.04 | 1.25 | 4.01 | 0.969 | 6.94 | 12.9 | 10.6 | 11 | 11.7 |
| TCGAGTAGGTTAGTCGGGGCACTCAGCCAACATA | 0.251 | 0.253 | -0.0703 | 0.402 | -1.06 | 0.681 | 0.103 | 0.749 | 0.995 | 0.753 |
| TCGAGTAGGTTACCAATGGGGCATTCATCTTTCT | -0.000727 | 1.01 | -0.201 | 1.21 | -0.516 | 1.23 | 0.329 | 1.33 | 1.28 | 1.18 |
| GTACCAAGGTGAATATGTCGTTGATGAGTAGGCG | 0.455 | 0.146 | -0.0291 | -0.0194 | -0.329 | 0.873 | 0.753 | 0.42 | 0.0719 | 0.185 |
| ATAGGTAGGTTAAGGGTCATTCAGGTTGGTTCGC | 5.35 | 5.02 | 3.31 | 4.83 | 2.47 | 5.86 | 9.73 | 8.69 | 8.35 | 9.51 |
| TCATATAGGTAAAGGTGAAAGTAGAACGATATGA | 1.05 | 1.4 | -0.101 | 1.28 | 0.0204 | 3.29 | 4.62 | 4.54 | 4.45 | 4.86 |
| CCTATTAGTTGACCATAAGAGCAACCGAAGCTCG | 0.554 | 0.617 | 1 | 0.594 | 1.16 | 0.283 | 0.521 | 0.101 | 0.292 | -0.0122 |
| GGAACGAGCGCATTCGAGTTGATAGCATGGCGAT | -1.63 | -0.936 | -0.9 | -1.41 | -1.24 | -1.94 | 0.379 | -1.09 | -0.954 | -1.27 |
| CGAACCAGGTCAGAACAGGACAGTGAAGGATGAT | 2.83 | 1.68 | 0.0841 | 0.939 | -0.216 | 2.43 | 2.14 | 1.88 | 0.485 | 1.32 |
| CGTCCAAGGTCAATGCTACGTCAGTGAAAGCATT | 6.6 | 4.58 | 0.394 | 3.37 | 0.412 | 4.89 | 3.32 | 4.18 | 1.44 | 3.3 |
| ACAGACAGGTGAAGAAGGTAACTCAGGCTATCAT | 0.248 | 0.203 | -0.161 | 0.234 | -0.276 | 0.721 | 0.796 | 0.34 | 0.0156 | -0.0588 |
| CCTAGTTGGTCAGGAGGTGACACACCGGATATGA | 0.076 | 0.0334 | 0.0506 | 0.214 | -0.0582 | 1.17 | 1.04 | 1.33 | 0.0174 | 0.666 |
| CTCGAAAGGTCGTGCTAAGGTGAGTATACCAAAC | 5.5 | 4.12 | 0.337 | 3.46 | 0.12 | 5.03 | 3.4 | 4.54 | 1.67 | 3.46 |
| CCTACTGGGCCATTCAGAGTTCATTGATCATATG | 0.991 | 2.71 | 6.11 | 1.86 | -0.389 | 2.28 | 1.04 | 1.61 | 0.0346 | 0.782 |
| GATACAGGGTCAGCTAGAGGCCAGACTATGGAAA | 4.52 | 2.92 | -0.325 | 2.4 | 0.0441 | 4.49 | 4.01 | 3.55 | 1.29 | 2.19 |
| AGAATGAGGTTATACGTAGATCATGGAAGAAAGT | 2.28 | 2.35 | 0.00529 | 1.76 | 0.0323 | 3.28 | 2.34 | 2.58 | 1.01 | 1.79 |
| GATACAGGGTCAAGCCCAGAGTACGCGTATTGAT | 7.02 | 4.26 | -0.0405 | 3.88 | -0.376 | 5.68 | 6.04 | 5.82 | 2.34 | 4.41 |
| AGAATGAGGTTATACGTAGATGAGGGAAGAAAGT | 2.17 | 1.97 | 0.0433 | 1.72 | 0.276 | 3.19 | 2.17 | 2.49 | 1.05 | 1.88 |
